PubChem BioAssay (NCATS)
Inconclusive results are not listed. A call without a number means that no potency is given here. Active and inactive are the calls of the source. Unless noted, calls come from the whole dose curve; as a rule, active = well fitted curve in the direction sought with a large enough effect; inconclusive = small, poorly fitted or top-dose-only effect, or another doubt; inactive = no such curve, though single readings can be large; an effect the other way counts as inactive or inconclusive.

What was measured:
[1] = target: Ubiquitin carboxyl-terminal hydrolase 1 (Homo sapiens) (UniProt O94782); experiment: Inhibitors of USP1/UAF1: Pilot qHTS (AID 504865);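 note: rhodamine fluorescence freed from ubiquitin-rhodamine substrate followed over time; top concentration of the series differs between compounds; nearly all actives have a fitted effect of over 35% in size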
Method in brief: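 USP1/UAF1 complex at 1 nM preincubated 15 min at room temperature with compound, then Ub-Rho substrate added at 150 nM final. Fluorescence (480/540 nm) read kinetically in 50 mM HEPES pH 7.8, 0.5 mM EDTA, 1 mM TCEP, 0.1 mg/ml BSA, 0.01% Tween-20.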

[2] = target: Estrogen receptor (Homo sapiens) (UniProt P03372); experiment: qHTS assay for small molecule antagonists of estrogen receptor alpha signaling (AID 588513; active = well fitted curve in the direction sought with a large enough effect in the signal ratio, with a control signal flat, not every such curve was filed as active; the % refers to the signal ratio; note: potency is the fitted concentration of half-maximal effect)
Method in brief: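 ER-alpha-UAS-bla GripTite HEK 293 cells in 2% charcoal/dextran-treated FBS medium; compounds titrated (1:2, duplicate), then stimulated with 0.5 nM 17-beta-estradiol for 18 h at 37C. CCF4 beta-lactamase fluorescence; Hill-fit IC50 and efficacy.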

[3] = target: Estrogen receptor (Homo sapiens) (UniProt P03372); experiment: qHTS assay for small molecule agonists of estrogen receptor alpha signaling (AID 588514; calls by dose curve; note: nearly all actives have a fitted effect of over 70% in size)
Method in brief: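 Efficacy is expressed against 20 nM 17-beta-estradiol (100%) and DMSO basal (0%); EC50 from Hill equation. Assay: beta-lactamase reporter in ER-alpha-UAS-bla HEK 293 cells, 18 h compound incubation, CCF4 detection.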

[4] = target: DNA dC->dU-editing enzyme APOBEC-3G (Homo sapiens) (UniProt Q9HC16); experiment: qHTS for inhibitors of Vif-A3G interactions: Validation (AID 588379)
Method in brief: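 Yellow fluorescence (Ex 488, Em 500-530) of Vif-coexpressing HeLa A3G-eYFP cells, scanned by Acumen cytometer, reports blocked A3G degradation. Cells plated at 700/well overnight at 37 deg C before compound addition, then a further overnight compound incubation at 37 deg C.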

[5] = target: Peptidyl-prolyl cis-trans isomerase NIMA-interacting 1 (Homo sapiens) (UniProt Q13526); experiment: qHTS Validation Assay to Find Inhibitors of Pin1 (AID 504536; active = well fitted inhibition curve with a large enough effect in the polarisation, with a control signal flat, not every such curve was filed as active; the % refers to the polarisation)
Method in brief: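 Fluorescence polarization competition: compounds (titration) displace HiFluor-488-labeled Pin1-1b peptide from Pin1 (0.3 uM final) in pH 7.5 HEPES buffer with DTT, 10 min at room temperature; %Activity normalized to no-enzyme wells, curves fitted.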

[6] = target: Phosphoglycerate kinase, glycosomal (Trypanosoma brucei brucei) (UniProt P07378); experiment: qHTS Validation Assay to Find Inhibitors of Phosphoglycerate Kinase (AID 504547)
Method in brief: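 Luminescence end-point (Kinase-Glo Plus, 10 min) after a 60 min room-temperature coupled reaction. GAPDH at 100nM final supplies 1,3-BPG to PGK. Buffer: 100mM TEA pH 7.6, 5mM MgCl2, 0.01% Tween-20. Wells lacking PGK served as controls.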

[7] = target: phosphoglycerate mutase (Leishmania major) (UniProt Q4Q090); experiment: qHTS Validation Assay to Find Inhibitors of Phosphoglycerate Mutase (AID 504548); note: series mostly up to about 58 µM
Method in brief: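 Luminescent end-point read-out via Kinase-GloPlus after a 10-minute development. Reaction: 1.25nM Leishmania major PGAM with substrate and compound, 45 minutes at room temperature in TEA buffer (pH 7.6) with MgCl2 and Tween-20.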

[8] = qHTS for Inhibitors of ATXN expression: Validation of Cytotoxic Assay (AID 588349)
Method in brief: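 Titrated compounds are added to cultured HEK293 cells, which are then held at 37 degrees C for 72 hr; loss of intracellular ATP, measured with CellTiter Glo, indicates toxicity.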

[9] = qHTS for Inhibitors of ATXN expression: Validation (AID 588378); note: series mostly up to about 57 µM; nearly all actives have a fitted effect of over 75% in size
Method in brief: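 HEK293 cells carrying ATXN2-firefly luciferase reporter, treated with compound 24 h at 37 °C. Viability read first by CellTiter-Fluor (405/525 nm), then reporter expression by Bright-Glo luminescence; controls were a known ATXN2 expression inhibitor and a luciferase inhibitor.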

[10] = Validation screen for small molecules that induce DNA re-replication in SW480 colon adenocarcinoma cells (AID 504364)
Excerpt: H Molecular Libraries Probe Production Network [MLPCN]
NIH Chemical Genomics Center [NCGC]
Assay Provider: Melvin DePamphilis, NICHD, NIH
Eukaryotic cells normally restrict genome duplication to once per cell division. When this process is aberrant, DNA re-replication occurs when cells reinitiate DNA replication before the first round of replication is complete. DNA re-replication induces the DNA damage response, arrests cell proliferation, and triggers apoptosis. The cell cycle components cyclin A, Cdt-1, Cdc6 and geminin are critical regulators of this process and their misregulation results in DNA re-replication in normal and cancer cells. To identify compounds that induce re-replication in normal cells, an image-based assay was used to measure DNA content of nuclei, as detected by the fluorescent DNA binding dye, Hoechst. Cell nuclei were imaged by a fluorescence scanning plate imager and compounds that induce DNA re-replication were identified by the increase of nuclei with elevated fluorescence intensity.#
For screening, 250 cells in 5 uL/well were dispensed into black clear 1536-well plates (Aurora) using a solenoid-based dispenser. Following transfer of 23 nL compound or DMSO vehicle by a pin tool, the plates were incubated 48 hr at 37 C and 5% CO2. […]

Phosphoglycerate kinase, glycosomal (Trypanosoma brucei brucei), sequence (P07378 whole entry, looked up): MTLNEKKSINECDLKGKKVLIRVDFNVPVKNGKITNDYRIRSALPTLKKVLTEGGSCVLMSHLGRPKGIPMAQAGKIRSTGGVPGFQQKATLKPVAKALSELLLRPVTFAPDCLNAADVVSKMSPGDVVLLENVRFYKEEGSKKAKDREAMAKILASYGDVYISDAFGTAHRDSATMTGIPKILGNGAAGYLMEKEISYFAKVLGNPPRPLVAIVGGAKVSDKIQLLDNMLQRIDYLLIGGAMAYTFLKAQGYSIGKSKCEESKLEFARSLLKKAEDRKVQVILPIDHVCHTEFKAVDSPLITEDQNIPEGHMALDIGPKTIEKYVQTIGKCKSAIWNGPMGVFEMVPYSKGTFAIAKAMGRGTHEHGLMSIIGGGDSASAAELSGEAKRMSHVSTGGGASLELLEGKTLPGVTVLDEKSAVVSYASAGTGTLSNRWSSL
Estrogen receptor (Homo sapiens), sequence (P03372 whole entry, looked up): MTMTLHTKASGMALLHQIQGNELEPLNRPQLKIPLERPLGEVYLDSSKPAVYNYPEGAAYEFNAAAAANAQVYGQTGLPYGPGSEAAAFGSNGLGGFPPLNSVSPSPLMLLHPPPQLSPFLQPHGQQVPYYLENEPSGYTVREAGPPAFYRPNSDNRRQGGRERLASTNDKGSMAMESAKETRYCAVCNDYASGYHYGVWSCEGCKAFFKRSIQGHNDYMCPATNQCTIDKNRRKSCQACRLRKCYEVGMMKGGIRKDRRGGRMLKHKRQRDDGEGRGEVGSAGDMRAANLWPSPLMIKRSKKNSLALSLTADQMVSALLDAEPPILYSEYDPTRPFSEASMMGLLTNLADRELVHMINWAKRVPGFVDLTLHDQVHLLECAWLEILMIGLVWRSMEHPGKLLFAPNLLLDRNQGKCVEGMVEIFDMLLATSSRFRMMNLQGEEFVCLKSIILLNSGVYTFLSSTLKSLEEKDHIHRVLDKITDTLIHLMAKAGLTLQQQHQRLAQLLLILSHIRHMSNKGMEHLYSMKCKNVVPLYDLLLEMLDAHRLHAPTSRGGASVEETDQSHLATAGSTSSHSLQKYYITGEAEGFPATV
Ubiquitin carboxyl-terminal hydrolase 1 (Homo sapiens), sequence (O94782 whole entry, looked up): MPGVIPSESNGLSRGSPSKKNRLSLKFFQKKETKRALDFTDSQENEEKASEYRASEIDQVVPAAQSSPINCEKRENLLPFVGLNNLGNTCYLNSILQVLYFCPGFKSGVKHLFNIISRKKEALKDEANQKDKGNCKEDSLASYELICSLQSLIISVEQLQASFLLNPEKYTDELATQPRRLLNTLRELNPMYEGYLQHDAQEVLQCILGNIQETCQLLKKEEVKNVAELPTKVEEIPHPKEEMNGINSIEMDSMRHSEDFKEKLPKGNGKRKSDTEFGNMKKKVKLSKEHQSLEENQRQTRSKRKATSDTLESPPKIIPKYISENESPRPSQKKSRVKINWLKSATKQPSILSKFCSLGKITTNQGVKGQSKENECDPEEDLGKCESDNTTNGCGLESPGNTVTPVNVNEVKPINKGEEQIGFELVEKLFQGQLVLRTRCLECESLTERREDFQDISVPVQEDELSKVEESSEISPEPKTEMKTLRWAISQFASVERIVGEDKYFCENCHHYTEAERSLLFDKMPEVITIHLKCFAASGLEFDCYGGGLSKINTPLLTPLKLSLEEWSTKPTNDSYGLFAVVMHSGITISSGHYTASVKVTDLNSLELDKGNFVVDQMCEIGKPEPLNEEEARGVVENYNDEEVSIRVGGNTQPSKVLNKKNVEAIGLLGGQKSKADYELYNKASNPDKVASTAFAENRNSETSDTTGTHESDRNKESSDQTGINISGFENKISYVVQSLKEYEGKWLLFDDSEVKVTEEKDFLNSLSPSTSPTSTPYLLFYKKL
DNA dC->dU-editing enzyme APOBEC-3G (Homo sapiens), sequence (Q9HC16 whole entry, looked up): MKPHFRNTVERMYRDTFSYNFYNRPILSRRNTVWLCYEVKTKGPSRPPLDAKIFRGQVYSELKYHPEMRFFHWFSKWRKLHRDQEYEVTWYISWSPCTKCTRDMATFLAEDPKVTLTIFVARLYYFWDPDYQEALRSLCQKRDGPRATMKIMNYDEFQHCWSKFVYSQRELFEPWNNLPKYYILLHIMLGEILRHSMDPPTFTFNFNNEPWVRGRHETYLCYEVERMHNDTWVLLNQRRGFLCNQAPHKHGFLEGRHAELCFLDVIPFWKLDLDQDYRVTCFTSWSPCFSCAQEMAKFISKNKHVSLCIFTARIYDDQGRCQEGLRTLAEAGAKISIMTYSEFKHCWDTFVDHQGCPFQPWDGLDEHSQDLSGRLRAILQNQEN
Peptidyl-prolyl cis-trans isomerase NIMA-interacting 1 (Homo sapiens), sequence (Q13526 whole entry, looked up): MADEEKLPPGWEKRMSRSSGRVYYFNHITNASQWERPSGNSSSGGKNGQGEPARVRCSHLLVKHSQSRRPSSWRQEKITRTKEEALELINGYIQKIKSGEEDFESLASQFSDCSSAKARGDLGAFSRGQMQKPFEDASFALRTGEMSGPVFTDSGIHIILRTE
phosphoglycerate mutase (Leishmania major), sequence (Q4Q090 1-553): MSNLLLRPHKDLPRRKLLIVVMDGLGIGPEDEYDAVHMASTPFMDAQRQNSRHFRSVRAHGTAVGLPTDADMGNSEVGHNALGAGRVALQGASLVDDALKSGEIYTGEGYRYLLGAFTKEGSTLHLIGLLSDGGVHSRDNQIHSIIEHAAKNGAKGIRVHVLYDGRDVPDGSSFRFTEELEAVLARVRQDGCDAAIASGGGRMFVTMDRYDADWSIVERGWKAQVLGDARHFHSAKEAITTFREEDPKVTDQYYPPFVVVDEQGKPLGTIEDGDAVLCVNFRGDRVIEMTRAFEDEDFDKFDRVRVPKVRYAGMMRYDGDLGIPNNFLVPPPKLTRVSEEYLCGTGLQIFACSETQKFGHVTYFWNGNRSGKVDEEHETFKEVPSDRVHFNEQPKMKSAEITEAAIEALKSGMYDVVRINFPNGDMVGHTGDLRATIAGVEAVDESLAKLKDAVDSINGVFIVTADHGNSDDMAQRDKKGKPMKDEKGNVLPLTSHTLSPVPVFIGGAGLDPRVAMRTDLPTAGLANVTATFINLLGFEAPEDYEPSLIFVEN

In the case of Nc1nc2c(c(=O)[nH]1)N(C=O)[C@H](CNc1ccc(C(=O)N[C@@H](CCC(=O)O)C(=O)O)cc1)CN2, the outcome [1] was “inactive”.

In the case of OC[C@@H](O)[C@@H](O)[C@H](O)[C@@H](O)CO, the Potency [2] was “inactive” and the outcome [3] was “inactive”.

With C[C@@]12C(=O)OC(=O)[C@@]1(C)C1CCC2O1 the outcome [1] was “inactive”.

For CN(C)CC[C@H](c1ccc(Cl)cc1)c1ccccn1, the outcome [1] was “inactive”.

With O=C(O)C=Cc1ccc(Cn2ccnc2)cc1 the outcome [1] was “inactive” and the outcome [4] was “inactive”.

For OCC(O)C(O)C(O)CO (configuration not stated), the outcome [1] was “inactive”.

For CCOC(=O)C1=C(C)NC(=S)NC1c1cccc(O)c1 (configuration not stated), the outcome [1] was “inactive” and the outcome [4] was “inactive”.

For COc1ccc([C@@H]2CNC(=O)C2)cc1OC1CCCC1, the outcome [1] was “inactive” and the outcome [4] was “inactive”.

With COc1ccc2cc([S+]([O-])Cc3ncc(C)c(OC)c3C)nc2c1 the outcome [5] was “inactive”, the outcome [6] was “inactive” and the outcome [7] was “inactive”. For the same compound, the outcome [8] was “inactive” and the outcome [9] was “inactive”.

With CN[C@H](CC(C)C)C(=O)N[C@H]1C(=O)N[C@@H](CC(N)=O)C(=O)N[C@@H]2C(=O)N[C@H]3C(=O)N[C@H](C(=O)N[C@H](C(=O)O)c4cc(O)cc(O)c4-c4cc3ccc4O)[C@H](O)c3ccc(c(Cl)c3)Oc3cc2cc(c3O[C@@H]2O[C@H](CO)[C@@H](O)[C@H](O)[C@@H]2O[C@H]2C[C@](C)(N)[C@H](O)[C@H](C)O2)Oc2ccc(cc2Cl)[C@H]1O the outcome [5] was “inactive”, the outcome [6] was “inactive” and the outcome [7] was “inactive”. The outcome [8] was “inactive” and the outcome [9] was “inactive”.

With CC(C=CC1=C(C)CCCC1(C)C)=CC=CC(C)=CC(=O)Nc1ccc(O)cc1 the Potency [2] was 31.6 µM [inhibitor] (active) and the outcome [3] was “inactive”.

For Cc1ccc(O)c(C(CCN(C(C)C)C(C)C)c2ccccc2)c1 (configuration not stated), the outcome [1] was “inactive”.

In the case of O=c1[nH]c(=O)n([C@H]2C[C@@H](O)[C@@H](CO)O2)cc1C=CBr, the outcome [5] was “inactive”, the outcome [6] was “inactive” and the outcome [7] was “inactive”. The outcome [1] was “inactive”, the outcome [8] was “inactive” and the outcome [9] was “inactive”.

In the case of CC(Oc1ccc(O)cc1)(P(=O)(O)O)P(=O)(O)O, the outcome [4] was “inactive”.

For COc1cc2ncnc(Nc3cccc(Br)c3)c2cc1OC, the outcome [4] was “inactive”.

In the case of CN(N=O)C(=O)N[C@H]1C(O)OC(CO)[C@@H](O)[C@H]1O (some centres not stated), the outcome [1] was “inactive” and the outcome [4] was “inactive”.

For CCN1CCN(C(=O)N[C@H](C(=O)N[C@@H]2C(=O)N3C(C(=O)O)=C(CSc4nnnn4C)CS[C@@H]23)c2ccc(O)cc2)C(=O)C1=O, the outcome [1] was “inactive”.

With Cc1cc(O)c2c(c1)C(=O)c1cccc(O)c1C2=O the outcome [1] was “inactive”, the outcome [4] was “inactive” and the Potency [2] was “inactive”.

In the case of COc1ccc2c(c1OC)C(=O)OC2[C@H]1c2c(cc3c(c2OC)OCO3)CCN1C (some centres not stated), the outcome [1] was “inactive”.

For CC(C)[C@H](CO)Nc1nc(Nc2cccc(Cl)c2)c2ncn(C(C)C)c2n1, the outcome [4] was “inactive”.

In the case of O=c1c(O)c(-c2ccc(O)c(O)c2)oc2cc(O)ccc12, the outcome [4] was “inactive”.

In the case of COc1cc2c(cc1O)CCC1C2CC[C@@]2(C)C1CC[C@@H]2O (some centres not stated), the outcome [4] was “inactive”.

For COc1ccc(C(C)=O)c(O)c1, the outcome [1] was “inactive”.

In the case of c1coc(CNc2ncnc3nc[nH]c23)c1, the outcome [1] was “inactive” and the outcome [4] was “inactive”.

In the case of N=c1ccn2c(n1)O[C@H]1[C@@H](O)[C@@H](CO)O[C@H]12, the outcome [10] was “inactive”.
